# Screening data deposited in PubChem by The Scripps Research Institute Molecular Screening Center.
# Compounds with a hit are over-represented: about 4.6% of the library has one in this group of screens.
# DAX1 inh-1 – inhibits human nuclear receptor DAX1. P51843. HEK293 Gal4-DAX1 luciferase reporter, luminescence. inhibition, % at 6.75 µM. 0.99% of 340,000 active. AID 504766;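 active means inhibition above the mean over all tested compounds plus 3 SD, cut at about 4.2% in these data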;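 further: 0% = DAX1-transfected cells with DMSO and 100% = empty-vector control cells with DMSO; inhibition shows as a rise in luminescence from relieved DAX1 repression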
# hcDAF-12 act – H. contortus DAF-12 activation, primary screen; activation, % at 6.8 µM; 1.4% of 370,000 active; HEK293 hcDAF-12 lit1-tk-luc reporter, luminescence; 0% DMSO, 100% Δ7-dafachronic acid;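 active means activation above the mean of all tested compounds plus 3 SD, cut at about 5.5% in these data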;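 further: 100% = response to 3 µM Δ7-dafachronic acid high control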
# ssDAF12 agonist – activates DAF-12 receptor from parasite S. stercoralis; HEK293 ssDAF-12/GRIP1 lit1-tk-luc reporter, luminescence; % of 3 µM dafachronic acid response; activation, % at 6.8 µM; 1% of 370,000 active;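 active means activation above the mean over all tested compounds plus 3 SD, cut at about 0.9% in these data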;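 further: 0% = DMSO-only wells and 100% = 3 µM delta7-dafachronic acid wells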
# hgDAF-12 ag – hgDAF-12 agonism, primary luciferase screen. HEK293 GAL4-hgDAF12 UAS-luciferase reporter, agonist luminescence; normalized to butyrate control. activation, % at 6.8 µM. 1.8% of 370,000 active;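 active means activation above a cutoff set at the mean of all screened compounds plus 3 SD, cut at about 10% in these data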;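 further: 0% = DMSO wells and 100% = sodium butyrate wells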
# DAX1 inh-2 – blocks DAX1 repression of SF-1 activated StAR promoter; HEK293T StAR-luciferase reporter, SF-1/DAX-1 repression relief; inhibition, % at 6.8 µM; 1.1% of 370,000 active;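 active means inhibition above the mean over all tested compounds plus 3 SD, cut at about 3.6% in these data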;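 further: 0% = DAX-1 cells with DMSO and 100% = cells lacking DAX-1 with DMSO; higher inhibition means more luminescence from relief of DAX-1 repression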
# Wee1 stabilizer – blocks degradation of human Wee1 kinase; P30291; HeLa Luc-Wee1K328M stability, luciferase luminescence; 100% = proteasome inhibitor MG132 effect; reporter increase, % at 5 µM; 1.2% of 220,000 active;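 active means activation above the mean of all tested compounds plus 3 SD, set per screening run, cut at about 8.8% in these data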;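 further: cells exposed to compound for 20 h before luminescence read; 0% = DMSO alone and 100% = MG132 at 30 µM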
# Target sequence (P30291 whole entry K328M): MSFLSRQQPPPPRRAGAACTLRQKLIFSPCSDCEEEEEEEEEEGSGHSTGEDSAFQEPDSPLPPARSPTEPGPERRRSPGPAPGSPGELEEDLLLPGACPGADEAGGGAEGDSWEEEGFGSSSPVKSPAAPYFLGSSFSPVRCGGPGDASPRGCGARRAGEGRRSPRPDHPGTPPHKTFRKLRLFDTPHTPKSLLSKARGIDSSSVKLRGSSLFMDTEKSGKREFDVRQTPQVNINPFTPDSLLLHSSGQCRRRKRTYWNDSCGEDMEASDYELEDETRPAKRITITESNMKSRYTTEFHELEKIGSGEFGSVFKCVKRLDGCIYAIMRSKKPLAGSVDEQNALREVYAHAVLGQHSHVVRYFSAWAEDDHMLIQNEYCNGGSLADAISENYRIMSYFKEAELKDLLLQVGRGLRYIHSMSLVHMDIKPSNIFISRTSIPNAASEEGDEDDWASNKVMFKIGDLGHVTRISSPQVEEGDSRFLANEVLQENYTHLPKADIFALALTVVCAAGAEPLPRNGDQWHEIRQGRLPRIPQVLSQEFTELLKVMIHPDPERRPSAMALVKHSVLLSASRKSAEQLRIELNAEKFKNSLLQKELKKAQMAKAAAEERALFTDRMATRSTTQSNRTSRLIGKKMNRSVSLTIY
# * = called active by the depositor; · = no result shown.
SMILES,DAX1 inh-1,hcDAF-12 act,ssDAF12 agonist,hgDAF-12 ag,DAX1 inh-2,Wee1 stabilizer
O=C(NCCc1ccc2c(c1)OCCO2)c1ccccc1F,1,1,-1,12*,1,7
CN(Cc1cn(C)c2ccccc12)C(=S)Nc1cc(F)cc(F)c1,0,4,1.2*,2,0,-3
Nc1ccc(C(=O)NN2C(=O)[C@H](Cl)C2c2ccc(Cl)cc2)cc1 (some centres undefined),0,5.9*,0,4,-3,·
CC1CC(C)CN(CCCNC(=O)C2CCN(c3ncnc4c3sc3cccc(F)c34)CC2)C1 (centres undefined),·,·,·,·,·,-4
CCOc1ccccc1N1C(=O)CC(Sc2ccccc2N)C1=O (centres undefined),1,0,-1,0,0,·
COCCN(CCOC)C(=O)c1ccc(CSc2nc3ccccc3s2)cc1,-2,0,0,-2,-4,·
NC(=O)CSc1nnc(-c2ccc3c(c2)OCO3)o1,·,3,2.8*,13*,3,2
CCOCC(=O)Nc1nc2ccc(OCC)cc2s1,1,3,-1,11*,1,1
O=C(C1CC(=O)N(C2CCCCC2)C1)N1CCc2ccccc21 (centres undefined),0,6.2*,1,0,0,1
O=C(NCc1ccccc1)C1CCN(c2nc(-c3ccc(Br)cc3)cs2)CC1,·,-3,-2,4,·,·
COc1ccc(/C=C/C(=O)c2ccc(Cl)cc2)c(OC)c1,1,1,-1,16*,2,2
Clc1cc(Cl)c2nc(N3CCCC3)sc2c1,1,2,0,11*,3,4
CCCN1CCc2c(sc(NC(=S)NC(=O)c3ccccc3)c2C#N)C1,4.8*,3,-2,5,3,-1
CCOc1ccc2cc(C#N)c(SCC(=O)N3CCC(C)CC3)nc2c1,0,1,-1,0,0,-2
CCC1(c2ccc(Cl)cc2)NC(=S)N(c2ccccc2)N1 (centres undefined),0,5.7*,1,7,1,-3
CC(=CC(=O)c1ccccc1)c1ccccc1,0,1,-1,2,-1,·
CCCNC(=O)C(=O)Nc1ccc2c(c1)N(S(=O)(=O)c1cccs1)CCC2,-3,-1,-2,4,-5,·
CC(C)C[C@H]1COc2cc(N3CCCC3)ccc2S(=O)(=O)N1C,·,-2,-2,1,-3,·
CCOC(=O)c1cnc(SCC(C)C)nc1N,2,2,0,11*,3,5
CC(=O)c1ccc(NC(=O)c2cc(C)nc3ccccc23)cc1,4.4*,0,-1,9,1,·
CCOc1ccc(-n2c(SC/C=C/c3ccccc3)nnc2-c2ccco2)cc1,·,-2,-2,4,-1,·
CCC(=O)Nc1ccc2c(c1)Cc1cc([N+](=O)[O-])ccc1-2,1,0,-1,11*,1,·
CC(C)N(Cc1nccn1C)C(=O)CC1C(=O)NCCN1Cc1ccc(F)cc1 (centres undefined),0,1,-2,2,-2,·
O=C(N/N=C/c1cccc(OC(=O)N2CCOCC2)c1)c1cccs1,1,4,-1,11*,1,9.1*
C[C@@H]1CN([C@@H](C)CO)C(=O)CCCn2nncc2CO[C@@H]1CN(C)S(=O)(=O)c1ccc(Oc2ccccc2)cc1,1,-1,-2,1,1,·
SMILES,DAX1 inh-1,hcDAF-12 act,ssDAF12 agonist,hgDAF-12 ag,DAX1 inh-2,Wee1 stabilizer
CCN(CC)CCNC(=O)c1cc2c(=O)n(CC)c3ccccc3c2s1,1,2,-1,0,1,·
CC1CCC/C(=N\NC(=O)Nc2ccccc2)C1 (centres undefined),4.8*,4,-1,4,0,4
O=C(COS(=O)c1ccccc1)Nc1cc(Cl)ccc1N1CCOCC1 (centres undefined),0,-2,-1,-1,0,9.0*
Cc1ccsc1/C=N/Nc1nc(Cl)c(Cl)cc1Cl,2,5,0,7,0,2
CC(NC(=O)CCc1nnc(C2(c3ccc(Cl)cc3)CCC2)o1)C1CC1 (centres undefined),4.4*,0,0,3,0,-4
N#C/C(=C\c1cccs1)c1nc2ccccc2[nH]1,1,2,0,4,0,-1
CC(C)(C)c1cc(NC(=O)c2c(F)cccc2Cl)n(-c2ccccc2)n1,4.5*,0,-1,-1,-1,·
COc1ccc2cc(C(=O)NCc3ccco3)c(=O)oc2c1,2,2,0,10*,2,0
CC1=NN(C(=O)COc2ccccc2)C(O)(c2ccccc2)C1 (centres undefined),0,1,-1,2,0,-3
Cc1c(NC(=O)c2cc(-n3cnnc3)ccc2Cl)cccc1-c1nc2ccccc2o1,2,1,-1,-2,-1,0
O=C(O)COn1c(-c2ccc(Cl)cc2)nc2ccc(Cl)cc21,1,6.2*,0,5,1,4
O=C(O)C(O)Cc1c[nH]c2ccccc12 (centres undefined),4.7*,4,0,5,0,1
C=CCn1c(SCC(=O)N2CCCC2)nc2c([nH]c3ccccc32)c1=O,0,6.3*,1.0*,1,1,·
CC(=O)Nc1cc(C)ns1,4.3*,-1,-1,4,0,·
COc1ccc(NC(=O)CCN2C(=O)c3cccc([N+](=O)[O-])c3C2=O)cc1,0,2,-2,3,0,·
CCCC1NC(=O)c2cc3ccccc3cc2-n2c1nc1ccc(C)cc1c2=O (centres undefined),2,1,0,0,2,·
CCc1ccc(CN(C)CC(=O)Nc2ccc(S(=O)(=O)N3CCOCC3)cc2)cc1,-1,-1,-1,-2,-2,·
Cc1ccc(OCC(=O)NCC(=O)Nc2ccc(F)cc2)c([N+](=O)[O-])n1,3,-2,-2,-2,0,-2
O=C(N[C@H](C(=O)O)c1ccccc1)C1CCC(Cn2cnc3ccccc3c2=O)CC1 (some centres undefined),4.6*,2,-1,0,0,5
Cc1ccc(C)c(CC(=O)N2CCCCC2c2cc(C(=O)Nc3ccc(F)c(Cl)c3)no2)c1 (centres undefined),·,-1,-1,1,1,·
CCOC(=O)[C@]12CCCC=C1N(Cc1ccc3c(c1)OCO3)C(=O)[C@H](CC(=O)N1CCN(C(=O)C3CC3)CC1)C2,·,-2,-1,1,0,·
Cc1cc(C)n(-c2nc3ccccc3[nH]c2=O)n1,4.3*,-1,-1,2,0,0
CN(CC(=O)Nc1cccc(S(=O)(=O)N2CCCC2)c1)Cc1ccccc1,-1,-1,-2,-1,0,·
CCc1ccc(C(O)c2ncc(-c3ccccc3C)[nH]2)cc1 (centres undefined),·,0,-2,2,-1,·
